Results filed as inconclusive are left out. The source made the active and inactive calls. How the source made its calls: active means hit-call score of the fitted dose curve at least 0.9, where 1 is the maximum; inconclusive means response in the unintended direction; inactive means score below 0.9.

Read-out in this experiment: glucuronosyltransferase (UGT1A1), UGT1A1 (gene 54658)
Briefly: CLD_UGT1A1_6hr: CellzDirect (CLD) Gene Expression Assay for glucuronosyltransferase (UGT1A1) at 6 hours (AID 2283672). On the procedure: CLD_6hr is a cell-based, multiplexed-readout assay that uses hepatocyte, a human liver primary cell, with measurements taken at 6 hours after chemical dosing in a 96-well plate.CLD_UGT1A1_6hr is one of 16 assay component(s) measured or calculated from the CLD_6hr assay. It is designed to make measurements of mRNA induction, a form of inducible reporter, as detected with chemiluminescence signals by Quantitative Nuclease Protection Assay (qNPA) technology.Data from the assay component CLD_UGT1A1_6hr was analyzed at the endpoint, CLD_UGT1A1_6hr, in the positive analysis fitting direction relative to DMSO as the negative control and baseline of activity. Using a type of inducible reporter, gain-of-signal activity can be used to understand changes in the reporter gene as they relate to the gene UGT1A1. Furthermore, this assay endpoint can be referred to as a primary readout. To generalize the intended target to other relatable targets, this assay endpoint is annotated to the transferase intended target family, where subfamily is glucuronosyltransferase.
Human hepatocyte cultures were treated daily for two consecutive days with fresh dosing solutions containing appropriate concentrations of the 320 ToxCast chemicals (chemical identities were blinded to CellzDirect and other ToxCast collaborators), vehicle control (0.2% DMSO), and positive control inducers as summarized in Table 1. Due to the large number of treatment groups and chemicals examined, the ToxCast chemicals were divided into two groups (spanning two independent cultures of hepatocytes from separate donor preparations (Hu778: ToxCast plates 1 and 2; Hu776: ToxCast plates 3 and 4). Each preparation of human hepatocyte cultures was treated with respective vehicle control, medium only control, set of six positive controls/reference chemicals for the five hepatic receptor pathways, and a subset of eight of the ToxCast chemicals (indoxacarb, pyrithiobac-sodium, norflurazon, cyhalofop-butyl, methomyl, thiram, acetochlor, and propiconazole). These replicate data, coupled with internal replicates designed within the blinded ToxCast chemical library, provided additional data to evaluate interindividual differences between hepatocyte preparations and their potential impact on chemical profiles.Cell morphology and integrity were evaluated using phase-contrast microscopy as an indicator of hepatocyte cell health (Tyson & Green, 1987). Cultures for each treatment group (i.e., media, vehicle [0.2% DMSO], positive control inducers [multiple concentrations], and the ToxCast chemicals [multiple concentrations]) were observed and cell morphology was assessed relative to vehicle control cultures at each harvest time point (0, 6, 24, or 48 h). […] Images were evaluated at the conclusion of the study to assess changes in cell integrity and account for the effects of chemical exposure on uncharacteristic changes in concentration-dependent gene expression profiles. The results from these determinations of apparent cytotoxicity were annotated (yes/no) alongside the corresponding qNPA data for reference.At the conclusion of each treatment period, hepatocyte cultures (96-well) were washed with 1 volume of HBSS, lysed by addition of 25 ul ArrayPlate lysis buffer (HTG, Tucson, AZ), and 70 ul/well of Denaturation Oil, denatured by incubation at 95C for 10 min, and frozen at approximately -70C until analysis by nuclease protection assay (qNPA) (Roberts et al., 2007). For qNPA analysis, cell lysates were thawed at 50C for approximately 30 min, qNPA probes were added, and samples were incubated at 95C for 10 min to begin the detection process by denaturing the target RNA, dissociating the duplexes and secondary structure hybridization. At the conclusion of the hybridization period, S1 nuclease reagent was added to each sample to digest all nonprotected nucleotides at 50C for 60-90 min. […]
On to `CC(C)N1C(=O)N(c2ccccc2)CSC1=NC(C)(C)C`, for which the result was inactive. Still for that read-out and setting: in the case of `CCCCC(C#N)(Cn1cncn1)c1ccc(Cl)cc1` (stereo not given) it was “inactive”; in that of `N#CN=C1SCCN1Cc1ccc(Cl)nc1`, “inactive”; in that of `CC1(C)C(C=C(Cl)Cl)C1C(=O)OC(C#N)c1cccc(Oc2ccccc2)c1` (stereo not given), “inactive”.

In the case of `CCCCOCN(C(=O)CCl)c1c(CC)cccc1CC`, the molecule was classed as inactive. The same measure, in the same setting: to `CCOc1nc(F)cc2nc(S(=O)(=O)Nc3c(Cl)cccc3Cl)nn12` belongs “inactive”; to `O=P(O)(O)CCCl`, “inactive”; to `CCOP(=S)(OCC)Oc1nc(Cl)n(C(C)C)n1`, “inactive”. Consider `Nc1cnn(-c2ccccc2)c(=O)c1Cl`, for which the outcome was inactive. With `CCOc1nc(C(Cl)(Cl)Cl)ns1`, the result was inactive.

On to `CC(C)=CC1C(C(=O)OCc2coc(Cc3ccccc3)c2)C1(C)C` (stereo not given), for which the outcome was inactive. Same read-out and setting: in the case of `CCCC(=NOCC)C1=C(O)CC(CC(C)SCC)CC1=O` (stereo not given) it was “inactive”. Same read-out and setting: to `COCC(C)N(C(=O)CCl)c1c(C)csc1C` (stereo not given) belongs “inactive”. As to `COP(=S)(OC)SCn1nnc2ccccc2c1=O`, the AC50 is 1730 nM (active). On to `C=C(C)CN(CC)c1c([N+](=O)[O-])cc(C(F)(F)F)cc1[N+](=O)[O-]`, for which the molecule was called inactive. The same measure, in the same setting: in the case of `CN=C=S` it was “inactive”; in that of `COc1ccc(-c2ccccc2)cc1NNC(=O)OC(C)C`, “inactive”; in that of `OC(c1ccc(Cl)cc1)(c1ccc(Cl)cc1)C(Cl)(Cl)Cl`, “inactive”.

In the case of `CCOc1cc(C(C)(C)C)ccc1C1COC(c2c(F)cccc2F)=N1` (stereo not given), the result was inactive.

Take `CC1(C)CCC(=Cc2ccc(Cl)cc2)C1(O)Cn1cncn1` (stereo not given): the molecule was classed as inactive.

Take `Nc1c(Cl)c(Cl)nc(C(=O)O)c1Cl`: the result was inactive. On the same count and under the same terms, to `CCSC(=O)N1CCCCCC1` belongs “inactive”.

Take `O=C(O)c1c(Cl)ccc2cc(Cl)cnc12`: the result was inactive. As for `CC(C)Nc1nc(Cl)nc(NC(C)C)n1`, the outcome was inactive. With `COC(=O)c1c(C(F)F)nc(C(F)(F)F)c(C2=NCCS2)c1CC(C)C`, the molecule was classed as inactive. On the same count and under the same terms, to `COP(=O)(OC)O/C(C)=C/C(=O)N(C)C` belongs “inactive”; to `COC(=O)NC(=S)Nc1ccccc1NC(=S)NC(=O)OC`, “inactive”; to `CCOC(=O)C(C)OC(=O)c1cc(Oc2ccc(C(F)(F)F)cc2Cl)ccc1[N+](=O)[O-]` (stereo not given), “inactive”.

Consider `Clc1nc(Cl)nc(Nc2ccccc2Cl)n1`, for which the outcome was inactive. Same read-out and setting: in the case of `CC(C)C1(C)N=C(c2ncccc2C(=O)O)NC1=O` (stereo not given) it was “inactive”. Same read-out and setting: to `Cc1cnc(C2=NC(C)(C(C)C)C(=O)N2)c(C(=O)O)c1` (stereo not given) belongs “inactive”; to `O=c1n(Cl)c(=O)n(Cl)c(=O)n1Cl`, “inactive”; to `C=CCOC(=O)C(C)(C)OC(=O)c1cc(-n2c(=O)cc(C(F)(F)F)n(C)c2=O)ccc1Cl`, “inactive”. The same measure, in the same setting: to `COC(=O)N(C(=O)N1CO[C@@]2(C(=O)OC)Cc3cc(Cl)ccc3C2=N1)c1ccc(OC(F)(F)F)cc1` belongs “inactive”; to `CSC(=O)c1c(C(F)F)nc(C(F)(F)F)c(C(=O)SC)c1CC(C)C`, “inactive”. For `CCN(CC)C(=O)C(C)Oc1cccc2ccccc12` (stereo not given), the result was inactive. With `O=C(Nc1ccccc1-c1ccc(Cl)cc1)c1cccnc1Cl`, the molecule was classed as inactive. With `Cc1cc(C)nc(Nc2ccccc2)n1`, the outcome was inactive. As for `COc1cc(Cl)c(OC)cc1Cl`, the result was inactive.

Turning to `CC(C)N1C(=O)c2ccccc2NS1(=O)=O`, the outcome was inactive.

Broadly, the AC50 is the concentration at which the activity in the assay is half-maximal.

For the origin of these results see PubChem BioAssay (EPA / NIEHS).
